Compound activity from PubChem BioAssay.
Tgondii IFNg: inhibitors of Toxoplasma gondii growth with IFN-gamma; Toxoplasma gondii growth in IFN-gamma-treated host cells; hits give low values; activity change, negative = inhibition, % (test concentration not listed); actives 3.8% (n = 69,000); AID 1259416; in the data active means activity change below about -70%, passing the limit was not always enough;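 further: host cells are HeLa cells infected with Toxoplasma gondii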
Starred values were filed as active, the others as inactive; i = inactive. Shown is part of a subset that was picked to be rich in hits.

SMILES	Tgondii IFNg
Nc1nc(-c2csc3ccccc23)cs1	40.1
CCCCNC(=O)c1cncc(N(C)S(=O)(=O)c2ccc(C)cc2)c1	13.2
Cc1cnc(Nc2cccc(C3CCCN3C(=O)CCOc3ccccc3C)n2)s1 (centres undefined)	-52.2
O=C(Nc1ccc(OC(F)(F)F)cc1Br)c1cnccn1	-109.8*
Cn1cnc([N+](=O)[O-])c1Sc1ncnc2nc[nH]c12	-85.7*
COc1cccc(CN2CCOC3(CCN(c4ncccn4)CC3)C2)c1	-2.5
O=C(Nc1ccc(OC(F)(F)F)cc1)c1cnn(-c2ccc(Cl)cc2)c1C(F)(F)F	-86.3*
C=CCN1Cc2ccccc2C2(CCN(Cc3cnn(C)c3)CC2)C1	-24.4
Cc1nc(-c2cc(C(=O)N3CCCC3)c3ccccn23)cs1	7.8
Cc1cccc(CN(Cc2cccc(F)c2)CC2CCCO2)n1 (centres undefined)	3.8
Cc1csc(NC(=O)CCC2CCCCC2)n1	-43.9
CC(C)CN1C(=O)CCc2cc(NS(=O)(=O)c3ccc(F)cc3F)ccc21	-4.2
CC(C)NC(=O)[C@H]1CCS(=O)(=O)[C@H]2CN(Cc3ccc(F)cc3)C[C@@H]12	1.9
CCC(CN1CCOCC1)NC(=O)Cc1coc2cc(C)cc(C)c12 (centres undefined)	-81.9*
c1cc(C(N2CCOCC2)N2CCOCC2)ccn1	-38.8
CCCNC(=O)[C@@H]1CCCC[C@@H]1C(=O)NCCc1c[nH]c2ccccc12	3.9
COCCCN1CC2(CCCCN2C(C)=O)CC1=O (centres undefined)	116.7
Cc1cnc(C(=O)N2CCCn3cnc(CN(C)C(C)C)c3C2)cn1	-20.3
O=C(Nc1ccccc1)OCCSc1nc2ccccc2s1	-28.8
CC(C)(C)c1ccc(S(=O)(=O)Nc2ccc(C34CC5CC(CC(C5)C3)C4)cc2)cc1	-96.2*
COc1ccc2c(OCc3nnc4ccc(-c5ccccc5)nn34)ccnc2c1	-5.3
O=S(=O)(NCCc1ccncc1)c1cc(C(F)(F)F)cc(C(F)(F)F)c1	22.3
CCOC(=O)c1nn(CCc2ccc(OC)cc2)c2c1CN(C(=O)c1snnc1C)CC2	0.4
CCCCc1ncc(CN2CC[C@H](O)C[C@@H]2C(=O)O)[nH]1	-49.4
CC1CC(N(C(=O)c2ccco2)c2ccccc2)c2ccccc2N1C(=O)c1ccco1 (centres undefined)	24.3
SMILES	Tgondii IFNg
Cc1c(C(=O)CSc2ccc(Cl)cc2)sc2ccc(Cl)cc12	-56.6
Cn1nc(C(C)(C)C)cc1C(=O)Nc1c(-c2ccccc2)c(C(F)(F)F)nn1C	-95.4*
FC(F)(F)c1ccc2c(c1)Nc1ccccc1S2	90.3
Cc1ccc(Nc2cccc3ccccc23)cc1	-119.0*
CCn1c(-c2cc(NC(=O)c3cncc(Br)c3)n[nH]2)cc2c(OC)cccc21	-96.6*
CCn1c(C2CCCN(Cc3ccc(-c4ccn[nH]4)s3)C2)nn(C)c1=O (centres undefined)	0.6
CC(C)CN1CCC2(CC1)CC1(CCN(S(=O)(=O)C3CC3)CC1)N(C)C2=O	9.2
Cc1cc(Nc2cc(C(F)(F)F)nc3c(Cl)cccc23)on1	-80.4*
COc1ncc(-c2cc(NCCN(C)C)nc3[nH]ccc23)c(OC)n1	0.6
CCC(=O)N1CCc2c([nH]c3ccccc23)C12C(=O)N(C)c1ccc(Br)cc12 (centres undefined)	108.8
COCC1CN(Cc2ccc3c(c2)OCO3)Cc2cncn2C1 (centres undefined)	3.2
COc1ccc(C2NCCc3c2[nH]c2ccccc32)cc1CN1CCN(c2ccc([N+](=O)[O-])cc2)CC1 (centres undefined)	-117.3*
CCOC(=O)c1[nH]c(CSc2ncnc3sc(C)c(C)c23)c(C(=O)OCC)c1C	-26.3
CCCn1c(=O)cc(N2CCN(C(=O)CC)CC2)c2cc(C)ccc21	-76.2*
O=C(CCc1cc(Cl)no1)N1CCC[C@H](Cn2nnc(-c3ccccn3)n2)C1	-19.3
CC(C)c1ccc(NC(=O)Cn2ncc3c(N4CCN(c5ccccn5)CC4)ncnc32)cc1	-43.3
Cn1cc(N2C(=O)CC3C2CCN3CCc2ccccc2)cn1 (centres undefined)	-14.5
CC1(C(=O)N2CCn3cncc3C2)CCCCO1 (centres undefined)	6.9
CCOC1CC2(CCN(c3cnccn3)CC2)c2ccccc21 (centres undefined)	10.6
CC(c1ccc(F)cc1)N(C)C(=O)CCN1CCCO1 (centres undefined)	0.4
COc1ccc(CC(=O)Nc2ccc(-c3nc(-c4cc(C)ccc4C)co3)cc2)cc1	-11.1
C[C@@H]1CN([C@@H](C)CO)S(=O)(=O)c2ccc(C#CC3(O)CCCC3)cc2O[C@@H]1CN(C)C(=O)Nc1cccc(F)c1	-103.5*
COCCCNC(=O)Cn1nnc(-c2ccc(NC(=O)c3cccnc3)cc2)n1	-6.3
COc1cccc(C(=O)Nc2cccc(C(=O)OCC(=O)Nc3cc(C)on3)c2)c1	-8.1
Cc1ccccc1C1CCCN1C(=O)Cn1nc(C(F)(F)F)cc1C (centres undefined)	164.6
SMILES	Tgondii IFNg
CO[C@@H]1CN(C)C(=O)c2cc(NC(=O)c3ccc(Oc4ccccc4)cc3)ccc2OC[C@H](C)NC[C@@H]1C	-97.0*
CC1(C(=O)NCc2ccc(F)cc2F)CCN(C(=O)c2ccc(Br)cc2)CC1	-25.7
CCC(c1ccc(F)cc1)n1cc(C(=O)Nc2ccc3c(c2)N(C)C(=O)CO3)nn1 (centres undefined)	-50.0
COc1ccc(-c2ncc(Cl)cn2)c2ccc(C)nc12	-37.7
CCOC(=O)c1nc(Nc2ccc(F)c(Cl)c2)c2ccccc2n1	-51.2
COCCN(Cc1cnn(C)c1)C(=O)c1c(C)nn(-c2ccc(F)cc2)c1C	-52.7
CCn1c(C2CCN(Cc3cn(C)nc3-c3ccccc3)CC2)n[nH]c1=O	-1.0
CCc1ccc(OCCN(C)C(=O)c2ccc(C(C)=O)s2)cc1	-14.6
Cc1ccc(C(=O)N2CCC3(CC(Nc4ncccn4)C3)C2)cn1 (centres undefined)	-2.2
O=C1N(Cc2ccccn2)C(=O)C2(CCN(Cc3ccsc3)CC2)N1Cc1ccccc1	22.9
O=C(Nc1cccc2c1CCCC2)c1cccs1	22.5
O=C(Cc1ccc(F)cc1)N1CCC2C1CC(=O)N2c1cccnc1 (centres undefined)	-2.2
CCn1c(SCc2nc(-c3cccc(C)c3)oc2C)nc(=O)c2c(C(=O)OC)cc(C3CC3)nc21	3.2
CC1Oc2ccc(S(=O)(=O)Nc3ccc4c(c3)ncn4CCO)cc2NC1=O (centres undefined)	15.9
Cc1oncc1C(=O)N1CCC2(CC1)Cc1ccccc1CN(C)C2=O	44.5
Cc1nc(-c2ccccc2)sc1CCNC(=O)C(=O)Nc1ccc2c(c1)OCO2	-93.1*
CCOC(=O)c1c(NC2=NC3(CCCCC3)Cc3ccccc32)sc2c1CCCC2	31.0
Cn1cnnc1Sc1c([N+](=O)[O-])ncn1C	-45.6
COc1ccccc1-c1noc(-c2nnn(Cc3nc(-c4cccc(Cl)c4)oc3C)c2C)n1	8.4
CC(=O)OCC(=O)[C@H]1CCC2C3CC=C4C[C@@H](O)CC[C@]4(C)C3CC[C@@]21C (some centres undefined)	-35.3
CCc1ccccc1-c1ccc2cc[nH]c(=O)c2c1	1.6
